Measured values reported in PubChem BioAssay (Tox21).
“And” between values parts separate entries of the source, which are not always exact repeats. Equal values may be shown once. Inconclusive results are not listed. The source made the active and inactive calls. Unless noted, the call rests on the fitted dose curve; in most records, active means well fitted curve in the direction sought with a large enough effect in the repeat runs; inconclusive means weak or mixed curves; inactive means no such curve, though single readings can be large; an effect the other way counts as inactive or inconclusive.

Key:
[1] = qHTS assay for small molecule agonists of the p53 signaling pathway (AID 651631; calls by dose curve; further: nearly all actives have a fitted effect of over 15% in size)
Outline: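 Readout was fluorescence from the LiveBLAzer FRET substrate, applied for 2 h at room temperature after 16 h compound exposure at 37 °C. Cells were the p53RE-bla HCT-116 line, with beta-lactamase driven by p53 response elements.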

[2] = qHTS assay for small molecules that induce genotoxicity in human embryonic kidney cells expressing luciferase-tagged ATAD5 (AID 651632); further: nearly all actives have a fitted effect of over 15% in size
Outline: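 Reporter cells (HEK293T) express luciferase-tagged ATAD5, a protein that accumulates after DNA damage. Treat 16 hr at 37C/5% CO2, add Amplite, wait 30 min at RT, and read luminescence.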

[3] = qHTS assay for small molecule agonists of the p53 signaling pathway - cell viability (AID 651633; calls by dose curve; further: series mostly up to about 83 µM; nearly all actives have a fitted effect of over 30% in size)
Outline: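 p53RE-bla cells, seeded at 4,000 per well and rested 5 h at 37 C/5% CO2, received compounds in DMSO for 16 h at 37 C. CellTiter-Glo was then added, and luminescence was read after 30 min at room temperature to gauge cytotoxicity.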

[4] = qHTS assay for small molecules that induce genotoxicity in human embryonic kidney cells expressing luciferase-tagged ATAD5 - cell viability (AID 651634; calls by dose curve; further: nearly all actives have a fitted effect of over 25% in size)
Outline: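 Seeding of 2,000 HEK293T ATAD5-luciferase cells per well preceded pin-tool compound transfer. Plates sat 15.5 hr at 37C under 5% CO2, then fluorescence was read after 30 min with CellTiter-Fluor.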

[5] = qHTS assay for small molecule disruptors of the mitochondrial membrane potential - cell viability (AID 720634; calls by dose curve;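 further: human HepG2 liver cancer cells; series mostly up to about 83 µM; nearly all actives have a fitted effect of over 20% in size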)
Outline: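 Measuring cytotoxicity alongside mitochondrial potential, the screen quantified ATP by luminescence in HepG2 cells after 1 hr compound incubation and a 30 min room-temperature CellTiter-Glo step.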

[6] = qHTS assay for small molecule disruptors of the mitochondrial membrane potential (AID 720635); further: potency means the concentration at half of the fitted maximal effect
Outline: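 HepG2 cells (2,000/well) attached overnight at 37C, then took compound for 1 hr at 37C, 5% CO2. Mito-MPS dye was added for 30 min; fluorescence was read at 490/535 nm (monomers) and 540/590 nm (aggregates).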

[7] = qHTS assay to test for compound auto fluorescence at 590 nm (red) in HepG2 cells (AID 720674)
Outline: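 Compound auto-fluorescence is scored relative to Rose Bengal sodium, measured at 540/590 nm in live HepG2 cultures after 1 hr compound contact (37 C, 5% CO2).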

[8] = qHTS assay to test for compound auto fluorescence at 535 nm (green) in HepG2 cells (AID 720675)
[9] = qHTS assay to test for compound auto fluorescence at 460 nm (blue) in HEK293 cells (AID 720678)
Outline: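 HEK293 cells (2,000 per well, medium with 10% dialyzed FBS) attached for 4-5 hr at 37C, then received compound and stood overnight at 37C, 5% CO2. Blue fluorescence was read at Ex/Em 405/460 nm and expressed relative to triamterene.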

[10] = qHTS assay to test for compound auto fluorescence at 590 nm (red) in HEK293 cells (AID 720679)
Outline: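 HEK293 cells (2,000/well, medium with 10% dialyzed FBS) attached for 4-5 hr at 37C, received 23 nL compound and were incubated overnight at 37C, 5% CO2. Red fluorescence was then read at 540/590nm Ex/Em, referenced to Rose Bengal sodium.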

[11] = qHTS assay to test for compound auto fluorescence at 535 nm (green) in HEK293 cells (AID 720680)
[12] = qHTS assay to test for compound auto fluorescence at 460 nm (blue) in HEK293 cell free culture (AID 720681)
Outline: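 Test compounds were pinned into cell-free culture medium (DMEM with 10% FBS) and fluorescence was read directly at Ex/Em 405/460 nm. Signals were expressed as fluorescence equivalents of triamterene, with DMSO vehicle as control.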

[13] = qHTS assay to test for compound auto fluorescence at 535 nm (green) in HEK293 cell free culture (AID 720682)
Outline: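 Compounds were pin-transferred into cell-free DMEM with 10% FBS, and green fluorescence was read at excitation 485 nm and emission 535 nm. Intensities were expressed as fluorescein-equivalent values.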

[14] = qHTS assay to test for compound auto fluorescence at 590 nm (red) in HEK293 cell free culture (AID 720683)
Outline: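 Tox21 10K library compounds were pinned into cell-free DMEM with 10% FBS and fluorescence was read at excitation 540 nm. Activity is expressed as Rose Bengal sodium equivalency.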

[15] = qHTS assay to test for compound auto fluorescence at 590 nm (red) in HepG2 cell free culture (AID 720684)
Outline: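 Measured in medium alone (MEM containing 10% FBS) following pintool addition of compound; emission at 590 nm with 540 nm excitation, referenced to Rose Bengal sodium.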

[16] = qHTS assay to test for compound auto fluorescence at 460 nm (blue) in HepG2 cell free culture (AID 720685)
Outline: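 Compound (23 nL) or DMSO pinned into cell-free MEM with 10% FBS; blue fluorescence read at 405/460 nm excitation/emission, expressed as auto-fluorescence equivalency to triamterene.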

[17] = qHTS assay to test for compound auto fluorescence at 460 nm (blue) in HepG2 cells (AID 720687)
Outline: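 Cells (2,000/well in MEM with 10% FBS) attached overnight at 37 C, then were exposed to compound or DMSO for 1 hr at 37 C, 5% CO2. Fluorescence read at Ex/Em 405/460 nm, expressed as triamterene-equivalent signal.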

[18] = biological target: Glucocorticoid receptor (Homo sapiens) (UniProt P04150); assay: qHTS assay to identify small molecule agonists of the glucocorticoid receptor (GR) signaling pathway (AID 720691; active means well fitted activation curve with a large enough effect in the signal ratio in the repeat runs, not every such curve was filed as active; the % refers to the signal ratio)
Chain of Glucocorticoid receptor (Homo sapiens) (P04150 whole entry, looked up): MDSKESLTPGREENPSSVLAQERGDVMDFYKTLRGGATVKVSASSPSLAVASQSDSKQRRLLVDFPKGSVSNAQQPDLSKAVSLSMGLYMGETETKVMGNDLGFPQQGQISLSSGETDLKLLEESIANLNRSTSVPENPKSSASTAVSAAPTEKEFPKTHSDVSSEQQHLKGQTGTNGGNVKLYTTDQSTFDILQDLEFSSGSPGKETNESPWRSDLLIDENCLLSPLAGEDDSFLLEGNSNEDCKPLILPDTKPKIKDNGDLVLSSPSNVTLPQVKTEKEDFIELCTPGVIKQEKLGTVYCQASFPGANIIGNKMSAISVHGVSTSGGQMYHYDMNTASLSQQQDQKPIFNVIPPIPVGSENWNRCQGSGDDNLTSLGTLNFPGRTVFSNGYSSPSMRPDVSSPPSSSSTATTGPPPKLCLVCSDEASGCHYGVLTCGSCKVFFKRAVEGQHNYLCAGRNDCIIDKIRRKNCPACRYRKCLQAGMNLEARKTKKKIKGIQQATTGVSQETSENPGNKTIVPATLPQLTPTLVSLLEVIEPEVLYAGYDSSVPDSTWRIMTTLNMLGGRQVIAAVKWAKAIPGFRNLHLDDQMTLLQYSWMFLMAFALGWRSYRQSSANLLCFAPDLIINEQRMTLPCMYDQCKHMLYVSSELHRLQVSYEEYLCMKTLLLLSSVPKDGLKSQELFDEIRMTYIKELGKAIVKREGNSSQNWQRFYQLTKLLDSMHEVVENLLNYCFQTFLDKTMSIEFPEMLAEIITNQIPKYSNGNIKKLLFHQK
Outline: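 Reporter read-out: fluorescence intensity following 2 h room-temperature LiveBLAzer B/G FRET substrate loading. Prior step: GR-bla HeLa cells held 4 h, then treated 18 h at 37 C.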

[19] = biological target: Glucocorticoid receptor (Homo sapiens) (UniProt P04150); assay: qHTS assay to identify small molecule antagonists of the glucocorticoid receptor (GR) signaling pathway (AID 720692; active means well fitted inhibition curve with a large enough effect in the signal ratio in the repeat runs, not every such curve was filed as active; the % refers to the signal ratio)
Outline: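 Dexamethasone (5 nM final) stimulated a stably integrated GRE-beta-lactamase reporter in HeLa cells during 18 h co-incubation with compounds; signal was quantified as fluorescence intensity of B/G FRET substrate after 2 h.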

[20] = qHTS assay to test for compound auto fluorescence at 535 nm (green) in HepG2 cell free culture (AID 720686)

Measured: Potency

CN1CC(=O)N/C1=N/C(=O)Nc1cccc(Cl)c1
active: [6] 21.1 µM and 26.6 µM
inactive: [1] | [2] | [3] | [4] | [5] | [7] | [8] | [9] | [10] | [11] | [12] | [13] | [14] | [15] | [16] | [17] | [18] | [19]

CCCCCCCCCCCCCCCCCCO
inactive: [1] | [2] | [3] | [4] | [5] | [6] | [7] | [9] | [10] | [11] | [12] | [13] | [14] | [15] | [16] | [20] | [17] | [18] | [19]

O=C(O)c1cc(C(=O)O)cc(C(=O)O)c1
inactive: [1] | [2] | [3] | [4] | [5] | [6] | [7] | [8] | [9] | [10] | [11] | [12] | [13] | [14] | [15] | [16] | [20] | [17] | [18] | [19]

CC(C#N)(CCC(=O)O)N=NC(C)(C#N)CCC(=O)O (stereo not given)
inactive: [1] | [2] | [3] | [4] | [5] | [6] | [7] | [9] | [10] | [11] | [12] | [13] | [14] | [15] | [16] | [20] | [17] | [18] | [19]

[O-][n+]1cccc(CO)c1
inactive: [1] | [2] | [3] | [4] | [5] | [6] | [7] | [8] | [9] | [11] | [12] | [13] | [14] | [15] | [16] | [20] | [17] | [18] | [19]

NC(=O)N1c2ccccc2CC(=O)c2ccccc21
inactive: [1] | [2] | [3] | [4] | [5] | [6] | [7] | [8] | [10] | [11] | [12] | [13] | [14] | [16] | [17]

COc1cc2c(cc1OC)-c1cc3ccc(OC)c(OC)c3c[n+]1CC2
inactive: [1] | [2] | [3] | [4] | [5] | [7] | [8] | [9] | [10] | [11] | [12] | [13] | [14] | [15] | [16] | [17] | [18] | [19]
active: [6] 17.4 µM
